Drawing on PubChem BioAssay (NCI), this text covers growth inhibition for nine molecules.

This is part of a sample that, as a whole, favours compounds with a hit. Of some 79,000 tested, about 15% had one in any assay. A number with no mark means an inactive call. The source made the active and inactive calls. Cut-off read from the data, not from the text of the source: active = growth inhibition above about 70%; inactive = the rest.

The nature of experiment [1]: NCI Yeast Anticancer Drug Screen. Data for the rad50 strain (AID 155).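 Note: 0% = growth of vehicle-only cultures of the same strain.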 To be noted: S. cerevisiae rad50 strain growth inhibition, active compounds read high. An outline of the steps:
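Readout: growth inhibition relative to vehicle-treated cultures. Compound exposure was carried out in a genetically defined yeast strain deficient in DNA damage repair.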

Experiment [2] is described as follows: NCI Yeast Anticancer Drug Screen. Data for the mec2-1 strain (AID 157). To be noted: S. cerevisiae mec2-1 strain, active compounds read high. An outline of the steps: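 Vehicle-treated cultures served as reference for growth inhibition of compound-exposed mec2-1 yeast.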
The nature of experiment [3]: NCI Yeast Anticancer Drug Screen. Data for the sgs1 mgt1 strain (AID 161).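 Note: 0% = growth of cultures given vehicle only.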 As to conditions: S. cerevisiae sgs1 mgt1 strain, active compounds read high. In short, it runs like this: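 Read-out: growth inhibition vs vehicle controls. Cells: mutant yeast strain deficient in DNA damage repair.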
Experiment [4] in a line: NCI Yeast Anticancer Drug Screen. Data for the cln2 rad14 strain (AID 165).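 Note: 0% = growth equal to vehicle treated cultures.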 To be noted: S. cerevisiae cln2 rad14 strain, active compounds read high. An outline of the steps: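 Each compound was tested on cln2 rad14 yeast. Inhibition of growth was calculated against vehicle-exposed controls.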
A short description of experiment [5]: NCI Yeast Anticancer Drug Screen. Data for the bub3 strain (AID 167). To be noted: S. cerevisiae bub3 mutant strain, active compounds read high. An outline of the steps: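 Readout: yeast growth inhibition, expressed relative to vehicle-only wells. The test organism is a mutant strain from a panel with lesions in DNA repair or checkpoint genes.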
Experiment [6] is described as follows: NCI Yeast Anticancer Drug Screen. Data for the mlh1 rad18 strain (AID 175). As to conditions: S. cerevisiae mlh1 rad18 strain growth inhibition, active compounds read high. In short, it runs like this: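 Vehicle-treated cultures served as the reference for growth inhibition in a yeast strain carrying DNA damage repair alterations exposed to each compound.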
The mark [7] stands for this setting: at 5.0 µM (retest, dose inferred, filed as 0.5).
Where [8] appears, read: at 50.0 µM (retest, dose inferred, filed as 5.0).

Regarding `Cc1cc(C)c(S(=O)(=O)c2c(C)cc(C)cc2C)c(C)c1`, the growth inhibition in experiment [1] (setting [7]) was -3%; in experiment [1] (setting [8]), -7%; in experiment [1] (at 50.0 µM), 39%; in experiment [2] (setting [7]), -4%; in experiment [2] (setting [8]), -9%; in experiment [2] (at 50.0 µM), 12.5%. Besides, the growth inhibition in experiment [3] (setting [7]) is -4%; in experiment [3] (setting [8]) it was -4%; in experiment [3] (at 50.0 µM) it was 6.2%; in experiment [4] (setting [7]), -5%; in experiment [4] (setting [8]), -22%; in experiment [4] (at 50.0 µM), 41.7%. For the same molecule, the growth inhibition was -3% in experiment [5] (setting [7]); -6% in experiment [5] (setting [8]); 0.65% in experiment [5] (at 50.0 µM); -6% in experiment [6] (setting [7]); -12% in experiment [6] (setting [8]); 1.15% in experiment [6] (at 50.0 µM).

`O=C1C=C(c2ccccc2)O/C1=C\C(=O)c1ccc(Cl)cc1`: the growth inhibition in experiment [1] (setting [7]) is 48%; in experiment [1] (setting [8]), 48%; in experiment [1] (at 50.0 µM), 89.3% (active); in experiment [2] (setting [7]) it was 43%; in experiment [2] (setting [8]), 43%; in experiment [2] (at 50.0 µM) it was 90.9% (active). The growth inhibition in experiment [3] (setting [7]) was 54%; in experiment [3] (setting [8]), 54%; in experiment [3] (at 50.0 µM), 86.4% (active); in experiment [4] (setting [7]), 14%; in experiment [4] (setting [8]) it was 14%; in experiment [4] (at 50.0 µM) it was 87.5% (active). Besides, the growth inhibition in experiment [5] (setting [7]) is 22%; in experiment [5] (setting [8]), 22%; in experiment [5] (at 50.0 µM) it was 88% (active); in experiment [6] (setting [7]) it was 44%; in experiment [6] (setting [8]) it was 44%; in experiment [6] (at 50.0 µM) it was 84.5% (active).

Turning to `O=[N+]([O-])c1ccc(SCc2ccccc2)c2nonc12`, the growth inhibition was 13% in experiment [1] (setting [7]); 63% in experiment [1] (setting [8]); 86.8% (active) in experiment [1] (at 50.0 µM); 12% in experiment [2] (setting [7]); 99% (active) in experiment [2] (setting [8]); 89.5% (active) in experiment [2] (at 50.0 µM). For the same molecule, the growth inhibition was 14% in experiment [3] (setting [7]); 87% (active) in experiment [3] (setting [8]); 88% (active) in experiment [3] (at 50.0 µM); 13% in experiment [4] (setting [7]); 77% (active) in experiment [4] (setting [8]); 88.9% (active) in experiment [4] (at 50.0 µM). Further, the growth inhibition in experiment [5] (setting [7]) is 11%; in experiment [5] (setting [8]), 97% (active); in experiment [5] (at 50.0 µM), 88.7% (active); in experiment [6] (setting [7]), 22%; in experiment [6] (setting [8]), 81% (active); in experiment [6] (at 50.0 µM) it was 86% (active).

In the case of `S=C(C#Cc1ccccc1)Nc1ccccc1`, the growth inhibition is -73% in experiment [1] (setting [7]); 87% (active) in experiment [1] (setting [8]); 99.3% (active) in experiment [1] (at 50.0 µM); -36% in experiment [2] (setting [7]); 97% (active) in experiment [2] (setting [8]); 99.4% (active) in experiment [2] (at 50.0 µM). For the same molecule, the growth inhibition was -30% in experiment [3] (setting [7]); 96% (active) in experiment [3] (setting [8]); 96.7% (active) in experiment [3] (at 50.0 µM); -37% in experiment [4] (setting [7]); 94% (active) in experiment [4] (setting [8]); 99% (active) in experiment [4] (at 50.0 µM). The growth inhibition was -47% in experiment [5] (setting [7]); 96% (active) in experiment [5] (setting [8]); 99% (active) in experiment [5] (at 50.0 µM); -93% in experiment [6] (setting [7]); 94% (active) in experiment [6] (setting [8]); 99% (active) in experiment [6] (at 50.0 µM).

`CC(C)(C)c1ccc(-n2c3nc(=O)n(-c4ccccc4C(F)(F)F)c(=O)c-3cc3ccccc32)cc1`: the growth inhibition is 13% in experiment [1] (setting [7]); 96% (active) in experiment [1] (setting [8]); 59.1% in experiment [1] (at 50.0 µM); 3% in experiment [2] (setting [7]); 99% (active) in experiment [2] (setting [8]); 50% in experiment [2] (at 50.0 µM). Also, the growth inhibition was 10% in experiment [3] (setting [7]); 98% (active) in experiment [3] (setting [8]); 61.1% in experiment [3] (at 50.0 µM); 13% in experiment [4] (setting [7]); 97% (active) in experiment [4] (setting [8]); 60.5% in experiment [4] (at 50.0 µM). The growth inhibition in experiment [5] (setting [7]) is 8%; in experiment [5] (setting [8]) it was 98% (active); in experiment [5] (at 50.0 µM), 47.1%; in experiment [6] (setting [7]), 15%; in experiment [6] (setting [8]) it was 98% (active); in experiment [6] (at 50.0 µM), 65.6%.

For `CC1CCCN(c2cc(N(C)C)c([N+](=O)[O-])cc2F)C1` (configuration not stated), the growth inhibition in experiment [1] (setting [7]) is 34%; in experiment [1] (setting [8]), 47%; in experiment [1] (at 50.0 µM) it was 32.2%; in experiment [2] (setting [7]) it was 35%; in experiment [2] (setting [8]) it was 49%; in experiment [2] (at 50.0 µM), 11.7%. In addition, the growth inhibition in experiment [3] (setting [7]) was 37%; in experiment [3] (setting [8]), 59%; in experiment [3] (at 50.0 µM), 38.2%; in experiment [4] (setting [7]) it was 34%; in experiment [4] (setting [8]), 46%; in experiment [4] (at 50.0 µM) it was 51.5%. Further, the growth inhibition is 41% in experiment [5] (setting [7]); 86% (active) in experiment [5] (setting [8]); 71.8% (active) in experiment [5] (at 50.0 µM); 45% in experiment [6] (setting [7]); 67% in experiment [6] (setting [8]); 37.5% in experiment [6] (at 50.0 µM).

Regarding `CSc1nc(COC(=O)NC(C)C)c(COC(=O)NC(C)C)n1-c1ccccc1`, the growth inhibition in experiment [1] (setting [7]) was -12%; in experiment [1] (setting [8]), 11%; in experiment [1] (at 50.0 µM) it was -17.1%; in experiment [2] (setting [7]), 23%; in experiment [2] (setting [8]), 11%; in experiment [2] (at 50.0 µM), 4.2%. The growth inhibition in experiment [3] (setting [7]) is -19%; in experiment [3] (setting [8]), -6%; in experiment [3] (at 50.0 µM), -6.15%; in experiment [4] (setting [7]) it was 13%; in experiment [4] (setting [8]), 4%; in experiment [4] (at 50.0 µM), 53.1%. In addition, the growth inhibition in experiment [5] (setting [7]) is 8%; in experiment [5] (setting [8]), 22%; in experiment [5] (at 50.0 µM), -12.7%; in experiment [6] (setting [7]), -1%; in experiment [6] (setting [8]), -6%; in experiment [6] (at 50.0 µM) it was 18.9%.

On to `O=C1c2cc(O)ccc2C(=O)c2c1ccc(O)c2O`, for which the growth inhibition in experiment [1] (setting [7]) was 11%; in experiment [1] (setting [8]), 98% (active); in experiment [1] (at 50.0 µM) it was 98.7% (active); in experiment [2] (setting [7]), 14%; in experiment [2] (setting [8]) it was 99% (active); in experiment [2] (at 50.0 µM), 97.2% (active). The growth inhibition is 12% in experiment [3] (setting [7]); 98% (active) in experiment [3] (setting [8]); 96.5% (active) in experiment [3] (at 50.0 µM); 12% in experiment [4] (setting [7]); 97% (active) in experiment [4] (setting [8]); 90.7% (active) in experiment [4] (at 50.0 µM). For the same molecule, the growth inhibition in experiment [5] (setting [7]) was 4%; in experiment [5] (setting [8]), 98% (active); in experiment [5] (at 50.0 µM) it was 97.8% (active); in experiment [6] (setting [7]), 4%; in experiment [6] (setting [8]), 99% (active); in experiment [6] (at 50.0 µM), 98.2% (active).

For `N#Cc1c(-c2ccc(Cl)cc2)c(-c2ccc(Cl)cc2)nn(CCOC(=O)CN)c1=O`, the growth inhibition in experiment [1] (setting [7]) is 18%; in experiment [1] (setting [8]), 94% (active); in experiment [1] (at 50.0 µM), 40.5%; in experiment [2] (setting [7]), 10%; in experiment [2] (setting [8]), 96% (active); in experiment [2] (at 50.0 µM) it was 57%. Besides, the growth inhibition was -27% in experiment [3] (setting [7]); 89% (active) in experiment [3] (setting [8]); 45.6% in experiment [3] (at 50.0 µM); 6% in experiment [4] (setting [7]); 82% (active) in experiment [4] (setting [8]); 18.6% in experiment [4] (at 50.0 µM). Moreover, the growth inhibition was -16% in experiment [5] (setting [7]); 86% (active) in experiment [5] (setting [8]); 35.1% in experiment [5] (at 50.0 µM); 22% in experiment [6] (setting [7]); 97% (active) in experiment [6] (setting [8]); 87% (active) in experiment [6] (at 50.0 µM).
